PubChem BioAssay AID1645860 (Buhrlage Lab, Dana-Farber Cancer Institute and Novartis …, 2021)
Out of some 47,000 compounds screened, about 2,500 (5.3%) were called active. Rule as the data show it: active = inhibition above about 30%; inactive = the rest. The sample as a whole holds a higher share of actives than the screen did.

Biological target: Ubiquitin carboxyl-terminal hydrolase 30 (Homo sapiens) (UniProt Q70CQ3)
Test: blocks human USP30 ubiquitin-rhodamine cleavage (AID 1645860)
Conditions: purified USP30, Ub-rhodamine cleavage fluorescence; at 25 µM; hits give high values

Chain of Ubiquitin carboxyl-terminal hydrolase 30 (Homo sapiens) (Q70CQ3 whole entry, looked up): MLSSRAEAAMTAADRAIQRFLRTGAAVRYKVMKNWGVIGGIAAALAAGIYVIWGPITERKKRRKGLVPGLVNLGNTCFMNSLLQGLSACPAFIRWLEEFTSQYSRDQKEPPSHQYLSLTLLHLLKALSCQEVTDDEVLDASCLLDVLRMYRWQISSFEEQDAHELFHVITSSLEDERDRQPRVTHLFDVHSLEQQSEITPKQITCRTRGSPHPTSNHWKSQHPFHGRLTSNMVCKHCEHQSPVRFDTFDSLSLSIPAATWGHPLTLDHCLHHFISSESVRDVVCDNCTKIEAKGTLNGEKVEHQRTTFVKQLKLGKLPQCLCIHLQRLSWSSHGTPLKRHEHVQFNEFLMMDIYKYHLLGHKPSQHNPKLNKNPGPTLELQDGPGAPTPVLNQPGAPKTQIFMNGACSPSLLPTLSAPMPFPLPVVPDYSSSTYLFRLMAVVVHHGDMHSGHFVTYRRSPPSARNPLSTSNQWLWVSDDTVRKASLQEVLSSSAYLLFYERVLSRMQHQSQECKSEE

inhibition, inactive:
CC(C)=CCc1cc(O)ccc1O 0.263%
CC(=O)c1cccc(Nc2c(C(=O)N3CCCC3)cnc3nc(C)ccc23)c1 -35.8%
CC(C)Cc1cc(C(=O)N2CCN(C)CC(C(N)=O)C2)on1 (stereo not given) 16.9%
CC(NC(=O)c1nc2n(n1)-c1ccccc1S(=O)(=O)N2)c1cc2ccccc2o1 (stereo not given) 0.0682%
COc1ccccc1OCCC(=O)Nc1cccc(S(=O)(=O)N(C)C)c1 11.1%
O=C(NCCC(=O)N1CCC2(CC1)NCCc1[nH]cnc12)c1ccc(-c2ccccc2)cc1 0.531%
O=C(CCc1nnc2n(CCc3ccccc3)c(=O)c3ccccc3n12)NCCN1CCCC1 13.2%
O=C(c1ccccc1Cl)N1CCc2c([nH]c3ccccc23)C1c1ccc2c(c1)OCO2 (stereo not given) -14.6%
Cc1cc(C(=O)CSc2nnc(-c3ccc(F)cc3)n2C)c(C)n1C -35%
COC[C@H]1C[C@@H]2CN(S(=O)(=O)c3ccc(F)cc3)C(C)[C@H]1N2C (stereo not given in full) -8.47%
C=C1C(=O)O[C@H]2C=C(C)C=C[C@@]3(C)CC[C@@]1(O)[C@H]23 7.94%
CC(C)Cc1nc2sc3c(NCc4ccco4)ncnc3c2c2c1CCC2 -21.1%
Cc1nc(Nc2ccc(NC(=O)c3ccco3)cc2)cc(N2CCCCC2)n1 -38.5%
CC(=O)Nc1ccc(S(=O)(=O)N2CCC(CN3CCCC(C)C3)CC2)cc1 (stereo not given) -7.71%
Cn1c(CCN2CCOCC2)nc2cc(NC(=O)c3ccco3)ccc21 -0.464%
CCc1nc(SCC(=O)Nc2cc(Cl)ccc2Cl)c2oc3ccccc3c2n1 20%
O=C(NCc1ccncc1)C1CC(=O)N(c2cccc(C(F)(F)F)c2)C1 (stereo not given) 0.292%
O=C(NCC(c1ccco1)N1CCCCC1)c1ccccc1Cl (stereo not given) -6.05%
O=C(Nc1ccc(Cl)cc1F)c1cc(-c2ccccn2)n[nH]1 12.6%
Cc1ccc(S(=O)(=O)Nc2ccc(-c3c[n+]4ccccc4n3C)cc2)cc1 21.2%

inhibition, active:
O=C(Nc1ccccc1F)NC1CCCN(c2cc(-c3ccncc3)[nH]n2)C1 (stereo not given) 34.3%
COc1ccc(CNC(=O)c2ccccc2N2C(=O)N3CCc4c([nH]c5ccccc45)[C@@]3(C)C2=O)cc1 41.7%
C=C1CCC2[C@](C)(CCC[C@]2(C)C(=O)OC)[C@H]1CCc1ccoc1/C=C/C(=O)O (stereo not given in full) 61.8%
O=C(Cn1c(=O)n(Cc2ccc3c(c2)OCO3)c(=O)c2ccccc21)NCc1ccco1 33%
CC(CCc1ccccc1)NCc1c(C(=O)O)n(Cc2ccccc2F)c2ccccc12 (stereo not given) 33.3%
